Measured values as given in PubChem BioAssay (NCATS).
Results filed as inconclusive are left out. Unmarked numbers belong to inactive results. Activity calls are given as the source filed them. Calls come from the whole dose curve; as a rule, active = well fitted inhibition curve with a large enough effect; inconclusive = small, poorly fitted or top-dose-only effect; inactive = no such curve, though single readings can be large or run the other way.

test system: Zika virus NS2B-NS3 protease (linked construct); assay: Primary screen NINDS Rhodamine qHTS for Zika virus inhibitors (AID 1347160); settings: purified NS2B-NS3 protease, Rhodamine110 substrate fluorescence; series mostly up to 57.1 µM; activity change, negative = inhibition: at the top concentration; note: nearly all actives have a fitted effect of over 55% in size
Method in brief: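 Single-chain NS2B-NS3 protease, 25 nM, pH 8.0; compounds preincubated 15 min. Activity: Rhodamine110 release from 1.5 microM substrate over 15 min, room temperature, data fitted to 4-parameter Hill.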
% is set by controls: 0 for no effect and ±100 for the full control effect.

`COc1cc2ncnc(Nc3cccc(I)c3)c2cc1OC` was tested, and the “outcome” value was “inactive”.
`O=C(Nc1ccc(N2C(=O)[C@@H]3[C@H](C2=O)[C@@H]2C=C[C@H]3C2)c(Cl)c1)c1ccccn1` was tested, and the “outcome” value was “inactive”.
`CCC(CC)C(c1ccc(Nc2nc3ccccc3s2)cc1)n1cncn1` (stereo unspecified) was tested, and the “outcome” value was “inactive”.

First: N#Cc1ccc(O[C@@H]2c3ccccc3C[C@H]2N2CCC[C@@H](N)C2)c(Cl)c1
Second: NS(=O)(=O)c1ccc(N2N=C(c3ccccc3)CC2c2ccccc2)cc1 (stereo unspecified)
The “activity change, negative = inhibition” value of the first is higher: 145% for the first, 9.16% for the second.

Compared with `CC(C)S(=O)(=O)Nc1ccc(F)c(C(=O)c2c[nH]c3ncc(-c4cccnc4)cc23)c1F`, `COc1ccc(OC)c(-c2ccc(NC(=O)c3ccncc3F)cc2)c1` is higher in “activity change, negative = inhibition” value: -22.5% for the first, 13.7% for the second.

Going from `Cc1[nH]c2ccccc2c1CCNCc1ccc(/C=C/C(=O)NO)cc1` to `CC(C)CCNC(=O)c1ccc2c(c1)nc(Nc1n[nH]c3ccc(-c4ccccc4OC(F)(F)F)cc13)n2C1CCC(O)CC1` (stereo unspecified), the “activity change, negative = inhibition” value rises from -14.8% to -13.9%.

Compared with `CC(NC(=O)Cc1cc(F)cc(F)c1)C(=O)NC1C(=O)N(C)c2ccccc2-c2ccccc21` (stereo unspecified), `c1cc(-c2cnn3cc(-c4ccc(N5CCNCC5)cc4)cnc23)c2cccnc2c1` is lower in “activity change, negative = inhibition” value: 109% for the first, 16.3% for the second.

First: COc1cc(OC)c(NC(=O)c2ccc(Cc3cc4c(cc3C)C(C)(C)CCC4(C)C)o2)c(OC)c1
Second: C=C1C(=O)OC2CC(C)C(CCC(C)O)=CCC12 (stereo unspecified)
The “activity change, negative = inhibition” value of the first is lower: -25.4% for the first, 4.83% for the second.

`C=C1[C@@H](OC(C)=O)CC[C@@]2(C)[C@@H](OC(C)=O)[C@H](OC(C)=O)C3=C(C)C[C@H](OC(=O)C(C)CC)[C@@H]([C@@H](OC(C)=O)[C@H]12)C3(C)C` (stereo partly specified) was tested, and the “activity change, negative = inhibition” value was -15.9% [at 15.1 µM].

Compared with `COC(=O)/C=C/C=C/C(=O)OC1C=C2COC(=O)C2(O)C2(C)CCCC(C)(C)C12` (stereo unspecified), `C/C=C(\C)C(=O)OC1C[C@@]2(COC(C)=O)O[C@H]2/C=C\[C@@]2(C)O[C@@H]2[C@H]2OC(=O)C(COC(C)=O)=C12` (stereo partly specified) is higher in “activity change, negative = inhibition” value: -19.1% [at 33.1 µM] for the first, -6.19% [at 33.1 µM] for the second.
